Experimental data from the supplement of paper PMC10127200.
Where a name gives a salt, the structure may show the parent alone.

Columns and labels:
Assay in all cases: Euclidean distance of Cell Painting phenotypic profile (signed KS, 77 features) to DMSO centroid (dimensionless distance); 5 or 10 uM (library dependent); higher = stronger phenotypic change vs DMSO (phenoactivity)
Settings in all cases: 48 h
786-O = system: 786-O
In short: (§1)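 Five cancer lines, together with a healthy fibroblast line, received library compounds for 48 h at a library-dependent 10 or 5 uM and 0.1% DMSO final. Harmony then derived 77 features from confocal 20X images (9 fields/well) of the stained cells, scoring each as a signed Kolmogorov-Smirnov statistic against same-plate vehicle wells. After plate-position correction, correlation weighting and replicate averaging at the top dose, phenoactivity was taken as each profile's Euclidean distance to the median vehicle profile.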

A549 = system: A549
In short: as §1

DU145 = system: DU145
In short: as §1

FB = system: FB
In short: as §1

HEPG2 = system: HEPG2
In short: as §1

OVCAR4 = system: OVCAR4
In short: as §1

| Structure (SMILES) | Euclidean distance (786-O) | Euclidean distance (A549) | Euclidean distance (DU145) | Euclidean distance (FB) | Euclidean distance (HEPG2) | Euclidean distance (OVCAR4) |
| --- | --- | --- | --- | --- | --- | --- |
| CC(C)(C)Cn1c(N)nc2ccc(-c3[nH]c(C(C)(C)C)nc3-c3ccc(F)cc3)nc21 | 4.34 | 2.69 | 2.57 | 3.56 | 4.51 | 3.76 |
| O=C(O)Cc1ccccc1Nc1c(Cl)cccc1Cl [Diclofenac Diethylamine] | 0.84 | 0.842 | 0.728 | 0.689 | 0.397 | 0.97 |
| CC1=NN(c2ccc(C)c(C)c2)C(=O)/C1=N\Nc1cccc(-c2cccc(C(=O)O)c2)c1O [Eltrombopag] | 2.4 | 1.81 | 3.38 | 2.71 | 3.89 | 2.45 |
| CCOC(=O)c1ccc(NC2CCCCC2)c(N)c1 [Ferrostatin-1 (Fer-1)] | 0.915 | 1.54 | 1.71 | 1.18 | 0.921 | 1.09 |
| CCOC(=O)Nc1ccc(NCc2ccc(F)cc2)nc1N [Flupirtine maleate] | 1.54 | 3.24 | 1.53 | 1.25 | 0.854 | 1.37 |
| Cn1cc(-c2ccc3ncc(Cc4ccc5ncccc5c4)n3n2)cn1 | 1.26 | 0.825 | 0.747 | 0.784 | 1.92 | 1.31 |
| CC[C@@H]1/C=C(\C)C[C@H](C)C[C@H](OC)[C@H]2O[C@@](O)(C(=O)C(=O)N3CCCC[C@H]3C(=O)O[C@H](/C(C)=C/[C@@H]3CC[C@@H](O)[C@H](OC)C3)[C@H](C)[C@@H](O)CC1=O)[C@H](C)C[C@@H]2OC [Ascomycin (FK520)] | 1.06 | 1.18 | 1.28 | 1.43 | 0.58 | 0.799 |
| CC/C=C\C/C=C\C/C=C\C/C=C\C/C=C\C/C=C\CCC(=O)O [Docosahexaenoic Acid] | 1.08 | 0.581 | 0.837 | 1.06 | 0.766 | 1.1 |
| CC(C)n1cnc2c(NCCc3ccc(O)cc3)nc(-c3csc4ccccc34)nc21 [StemRegenin 1 (SR1)] | 0.931 | 1.13 | 1.12 | 1.04 | 1.04 | 0.909 |
| NCC[C@H](O)C(=O)N[C@@H]1C[C@H](N)[C@@H](O[C@H]2O[C@H](CN)[C@@H](O)[C@H](O)[C@H]2O)[C@H](O)[C@H]1O[C@H]1O[C@H](CO)[C@@H](O)[C@H](N)[C@H]1O [Amikacin hydrate] | 1.52 | 1.1 | 0.584 | 1.08 | 1.29 | 1.07 |
| CC(=O)NC[C@H]1CN(c2ccc(N3CCOCC3)c(F)c2)C(=O)O1 [Linezolid] | 1.83 | 1.27 | 1.73 | 0.611 | 0.92 | 1.35 |
| COc1cccc2c1C(=O)c1c(O)c3c(c(O)c1C2=O)C[C@@](O)(C(=O)CO)C[C@@H]3O[C@H]1C[C@H](N)[C@H](O)[C@H](C)O1 [Doxorubicin (Adriamycin)] | 4.79 | 5.36 | 4.79 | 5.17 | 4.55 | 5 |
| CC(COc1ccccc1)NC(C)C(O)c1ccc(O)cc1 (centres undefined) [Isoxsuprine hydrochloride] | 1.44 | 0.704 | 0.854 | 1.28 | 0.54 | 1.1 |
| COCC1=C(C(=O)OC(C)OC(=O)OC(C)C)N2C(=O)[C@@H](NC(=O)/C(=N\OC)c3csc(N)n3)[C@H]2SC1 (some centres undefined) [Cefpodoxime proxetil] | 1.25 | 0.683 | 0.813 | 1.04 | 0.687 | 0.958 |
| N#Cc1c(Oc2ccc(F)c(NC(=O)Cc3cccc(C(F)(F)F)c3)c2)ccc2nc(NC(=O)C3CC3)sc12 | 2.61 | 2.09 | 0.85 | 1.19 | 1.22 | 2.04 |
| CCC1(C)CC(=O)NC1=O (centres undefined) [Ethosuximide] | 0.782 | 1.2 | 1.11 | 0.965 | 0.843 | 1.04 |
| O=c1cc(-c2ccccc2)oc2cc(O)cc(O)c12 [Chrysin] | 1.58 | 1.09 | 1.1 | 1 | 1.37 | 1.37 |
| CC[C@H](C)C[C@H](C)CCCCCCCCC(=O)N[C@H]1C[C@@H](O)[C@@H](NCCN)NC(=O)[C@@H]2[C@@H](O)CCN2C(=O)[C@H]([C@H](O)CCN)NC(=O)[C@H]([C@H](O)[C@@H](O)c2ccc(O)cc2)NC(=O)[C@@H]2C[C@@H](O)CN2C(=O)[C@H]([C@@H](C)O)NC1=O [Caspofungin Acetate] | 2.18 | 0.866 | 1.51 | 2.42 | 1.15 | 1.86 |
| COC(=O)N[C@H](C(=O)N1CC2(CC2)C[C@H]1c1nc(-c2ccc3c(c2)C(F)(F)c2cc(-c4ccc5[nH]c([C@@H]6[C@H]7CC[C@H](C7)N6C(=O)[C@@H](NC(=O)OC)C(C)C)nc5c4)ccc2-3)c[nH]1)C(C)C [Ledipasvir (GS5885)] | 1.65 | 1.83 | 1.33 | 1.94 | 1.09 | 1.18 |
